# Screening data: PubChem BioAssay, National Center for Advancing Translational Sciences (NCATS)
# Sfp inh: blocks B. subtilis Sfp PPTase activity; Q9F4F7; Biochemical Sfp PPTase activity, qHTS; Potency, µM, for inactives: largest response in the series, negative = inhibition, usual class: inhibitors; actives 3.5% (n = 310,000); AID 1490;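 further: the enzyme is Sfp with the accession as filed and its product quenches rhodamine fluorescence; 0% = enzyme reaction without inhibitor and -100% = no enzyme wells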
#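 With Hepes-Na pH 7.6 buffer containing 10 mM MgCl2, Sfp (15 nM) modified BHQ-2-YbbR (12.5 uM) using rhodamine-CoA (5 uM). Two reads 30 minutes apart at 525/598 nm yielded each well's rate.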
# BAZ2B inh: blocks human BAZ2B. actives 4.4% (n = 360,000). AID 504333. AlphaScreen BAZ2B-H3K14Ac peptide displacement. Q9UIF8. Potency, µM (doses to about 114 µM), inactives show at the highest dose activity change, negative = inhibition, most hits filed as inhibitors; further: on the % scale 0 is the no-effect control and ±100 the full control effect; nearly all actives have a fitted effect of over 60% in size
#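 Compounds, titrated to a top concentration of 110 uM, were incubated 30 min at room temperature with preformed BAZ2B/acetyl-K14 H3 peptide complex (50 nM each). Proximity signal was measured by AlphaScreen after 20 min with beads.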
# G9a block: G9a (human) methyltransferase inhibition; AID 504332; Potency, µM (titrated, usually from 102 µM), inactives show top-dose activity, negative = inhibition, usual class: inhibitors; actives 8.8% (n = 350,000); G9a H3K9 monomethylation, AlphaScreen, 2 h; further: on the % scale 0 is the no-effect control and ±100 the full control effect; nearly all actives have a fitted effect of over 75% in size
#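 Compounds were preincubated with 20 nM G9a for 15 min, after which biotinylated H3K9 peptide (500 nM) and SAM (20 uM) started a 2 h room-temperature reaction. Monomethylated product was quantified by antibody-based AlphaScreen chemiluminescence.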
# L3MBTL1 block: inhibitors of human L3MBTL1; Q9Y468; AlphaScreen L3MBTL1–H3K9me1 peptide binding; Potency, µM (series often up to 57.1 µM), without a hit: at the highest dose activity, negative = inhibition, most hits filed as inhibitors; actives 0.66% (n = 230,000); AID 485360; further: on the % scale 0 is the no-effect control and ±100 the full control effect; nearly all actives have a fitted effect of over 60% in size
# Target sequence (Q9Y468 whole entry, looked up): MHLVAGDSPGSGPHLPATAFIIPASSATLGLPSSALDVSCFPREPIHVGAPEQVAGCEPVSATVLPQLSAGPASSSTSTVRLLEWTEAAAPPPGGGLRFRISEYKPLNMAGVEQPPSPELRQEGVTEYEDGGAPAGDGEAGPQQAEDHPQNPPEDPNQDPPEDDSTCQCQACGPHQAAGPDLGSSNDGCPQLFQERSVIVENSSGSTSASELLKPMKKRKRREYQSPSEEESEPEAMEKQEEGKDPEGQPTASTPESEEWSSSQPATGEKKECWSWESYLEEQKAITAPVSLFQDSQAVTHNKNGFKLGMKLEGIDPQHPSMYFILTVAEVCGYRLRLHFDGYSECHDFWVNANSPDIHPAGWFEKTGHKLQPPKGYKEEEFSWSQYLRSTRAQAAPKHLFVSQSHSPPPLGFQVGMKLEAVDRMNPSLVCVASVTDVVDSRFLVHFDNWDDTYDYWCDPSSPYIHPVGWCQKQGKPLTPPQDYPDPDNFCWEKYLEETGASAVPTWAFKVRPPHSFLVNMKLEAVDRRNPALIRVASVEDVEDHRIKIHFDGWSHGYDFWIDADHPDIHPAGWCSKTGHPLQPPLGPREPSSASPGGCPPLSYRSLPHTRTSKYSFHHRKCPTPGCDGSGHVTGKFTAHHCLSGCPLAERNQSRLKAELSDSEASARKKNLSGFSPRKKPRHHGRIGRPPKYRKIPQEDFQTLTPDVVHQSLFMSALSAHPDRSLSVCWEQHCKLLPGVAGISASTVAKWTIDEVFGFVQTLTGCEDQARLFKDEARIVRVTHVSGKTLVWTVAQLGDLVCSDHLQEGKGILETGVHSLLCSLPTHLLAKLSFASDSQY
#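 AlphaScreen proximity signal between nickel-chelate acceptor and streptavidin donor beads (final 10 ug/mL) reports binding of 50 nM L3MBTL1 to 75 nM biotin-H3 K9me1 peptide; complex incubated with compounds 30 min at room temperature; cefsulodin titration as control.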
# HP1b binding inh: blocks HP1-beta chromodomain binding to methylated histone tails; AlphaScreen HP1-beta / biotin-H3K9me3 peptide binding; Potency, µM (highest dose often 114 µM), for the others: at the highest dose activity change, negative = inhibition, actives largely listed as inhibitors; actives 0.56% (n = 390,000); AID 540317; further: nearly all actives have a fitted effect of over 70% in size
#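 Compound inhibition of the preformed complex between 50 nM HP1-beta and 50 nM biotinylated H3K9me3 peptide was read by AlphaScreen. Buffer was PBS pH 7.4 with 0.01% Tween-20. Incubations ran 30 min at room temperature, with 10 ug/mL donor/acceptor beads.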
# JMJD2A Tudor inh: inhibitors of human JMJD2A Tudor domain; actives 4.4% (n = 390,000); AlphaScreen JMJD2A-Tudor / H3K4me3 peptide binding; O75164; AID 504339; Potency, µM (titrated, usually from 114 µM), inactives show top-dose activity change, negative = inhibition, usual class: inhibitors; further: on the % scale 0 is the no-effect control and ±100 the full control effect; nearly all actives have a fitted effect of over 50% in size
# Numbers without * were called inactive; u = inconclusive; x = not tested or not shown; [ ] = another dose, or the depositor's remark. Compounds with a hit are over-represented: about 12% of the library has one in this group of screens. The call rests on the fitted dose curve; in most records, active means well fitted curve in the direction sought with a large enough effect; inconclusive means small, poorly fitted or top-dose-only effect, or another doubt; inactive means no such curve, though single readings can be large; an effect the other way counts as inactive or inconclusive. Potency means the concentration at half of the fitted maximal effect.
SMILES,Sfp inh,BAZ2B inh,G9a block,L3MBTL1 block,HP1b binding inh,JMJD2A Tudor inh
COc1ccc(CC(=O)Nc2sc3c(c2C(N)=O)CCCC3)cc1,10.9%,-3.0%,6.5%,x,44.2%,-25.0%
C/C(=N\N=C1\NC(=O)C(Cc2ccccc2)S1)c1ccccc1 (stereo not drawn),6.1%,u,u,-5.7%,u,63.1µM*
CCOc1ccc(N(CC(=O)NC2CCCCC2)C(=O)Cn2nnc(-c3ccc(C)o3)n2)cc1,-2.2%,-24.7%,44.7µM*,x,2.8%,-8.1%
Nn1c(Cc2cccc3ccccc23)nnc1SCn1nnc2ccccc2c1=O,4.5%,-5.2%,4.47µM*,x,32.4%,-13.7%
CCN1C(C(=O)c2ccccc2)=C(OC(=O)c2ccccc2OC)c2ccccc2S1(=O)=O,x,-22.4%,-41.2%[59 µM],x,1.0%,u
[O-][n+]1c2ccccc2[n+]([O-])c2cc(O)ccc21,u,39.8µM*,1.41µM*,x,44.7µM*,79.4µM*
CCC(=O)OC1C2CC3=C4CC(=O)OC(c5ccoc5)[C@]4(C)CCC3[C@@](C)(C2=O)C(CC(=O)OC)C1(C)C (stereo partly drawn),-0.5%,x,-23.6%[2.33 µM],x,x,x
CC(C)NC(=O)CCCc1ccccc1,12.8%,6.7%,-2.9%,2.6%,20.0%,-2.2%
CCCCCS(=O)(=O)c1oc(-c2cccs2)nc1S(=O)(=O)c1ccc(C)cc1,x,-5.2%,3.55µM*,x,53.5%,-14.9%
COc1cccc(OCCSc2nc3ccccc3n2CC(=O)N2CCOCC2)c1,x,-32.3%,u,x,3.0%,-25.8%
COc1cccc(C=NNc2nnc(NN=Cc3cccc(OC)c3OC)c3ccccc23)c1OC,x,x,x,x,u,35.5µM*
Cc1ccccc1OCC(=O)NC(Cc1c[nH]c2ccccc12)C(=O)O (stereo not drawn),13.4%,-24.4%,-11.7%,2.0%,47.4%,1.0%
COc1ccc(CNc2ccc(Br)cc2)cc1,56.2µM*,4.5%,129.3%,59.4%,80.8%,40.8%
O=C(NC(=S)NC(=O)c1ccccc1F)c1ccccc1F,50.1µM*,-38.4%,10µM*,-3.4%,27.6%,-0.3%
CCOC(=O)CSc1nc(-c2ccncc2)ccc1C#N,14.8%,-4.4%,7.9%[59 µM],2.0%,-4.3%,-4.8%[11.4 µM]
Cc1cccc(NC(=O)CSc2nnc(-c3ccncc3)n2C)c1,11.9%,3.7%,33.7%,-5.2%,1.7%,-11.3%
CCOc1cc(/C=N/NC(=O)c2cccnc2)ccc1OCC(=O)N1CCOCC1,17.2%,-4.1%,27.5%[59 µM],8.8%,4.0%,-22.8%
CN(Cc1ccccc1C#N)S(=O)(=O)c1cccs1,-6.0%,5.2%,-9.1%,x,38.0%,-4.2%
CCOc1ccc(C(=O)N/N=C/c2cc(Cl)ccc2[N+](=O)[O-])cc1,-11.4%,56.2µM*,-45.1%[59 µM],0.5%,-10.7%,u
O=C(c1ccco1)N1CCCC(c2nc3c(nnn3Cc3ccc(Cl)cc3Cl)c(=O)[nH]2)C1 (stereo not drawn),-19.3%,-19.1%,-14.9%,x,-10.1%,-28.2%
O=C(CN1C(=O)c2ccc([N+](=O)[O-])cc2C1=O)Nc1nccs1,-26.6%,-32.1%,50.1µM*,0.2%,12.5%,-13.7%
FC(F)(F)c1ccccc1/C=N/Nc1ccccn1,79.4µM*,-12.7%,u,-2.2%,32.2%,-22.5%
CO/N=C/c1ccc(Oc2ccc([N+](=O)[O-])cc2[N+](=O)[O-])c(OC)c1,u,u,u,-6.2%,u,u
O=[S+]([O-])(c1ccc2c(c1)OCCO2)N1CCN([S+](=O)([O-])c2c(F)cc(Br)cc2F)CC1,x,x,x,x,x,-9.6%
COc1ccc(C(=O)Nc2sc3c(c2C#N)CCN(C(C)=O)C3)cc1,-11.2%,x,50.1µM*,x,31.5%,-6.9%
SMILES,Sfp inh,BAZ2B inh,G9a block,L3MBTL1 block,HP1b binding inh,JMJD2A Tudor inh
Cc1ccc(-n2c(C)cc(C(=O)OCC(=O)N(C)C3CCS(=O)(=O)C3)c2C)cc1 (stereo not drawn),-17.4%,u,50.1µM*,-12.9%,-10.5%,-23.0%
COc1ccc(C2CC(c3ccccc3)Oc3c(C)ccc(C(C)C)c32)cc1 (stereo not drawn),8.7%,x,x,x,31.0%,-11.0%
CCCc1cc(=O)oc2cc(OCC(=O)Nc3ccc(S(N)(=O)=O)cc3)ccc12,-5.6%,44.7µM*,x,x,-1.1%[57 µM],-33.2%
Cc1ccc2[nH]c(CSc3nnc(NC(=O)COc4ccccc4)s3)cc(=O)c2c1,x,5.0%,-24.5%[59 µM],x,24.6%[57 µM],-12.3%
CCC1Oc2ccc(Cl)cc2N(CC(=O)NCCc2ccc(Cl)cc2)C1=O (stereo not drawn),x,-0.4%,-6.1%[59 µM],x,34.5%,-15.9%
c1ccc2c(c1)nc(N1CCOCC1)c1nncn12,10.8%,9.4%,-9.8%,x,26.5%,2.9%
Cn1nc([N+](=O)[O-])c(C(C#N)c2nc3ccccc3n2C)c(Cl)c1=O (stereo not drawn),8.9%,35.5µM*,u,-17.2%,u,u
Cc1cccc(-n2c(=O)c3c(c4cc(C)ccc4n3C)n(CC(=O)N3CCCC3)c2=O)c1,x,-11.7%,-19.0%[59 µM],x,25.8%,-17.6%
CCOc1ccc2nc(Cl)c(C3CC(c4ccc(C)cc4)=NN3C(=O)CCC(=O)O)cc2c1 (stereo not drawn),x,u,2.8%[59 µM],x,-11.8%,79.4µM*
c1ccc(-c2nc(NCc3cccnc3)c3oc4ccccc4c3n2)cc1,-17.3%,50.1µM*,u,6.7%,48.1%,u
COc1ccc(C2CC(c3ccccc3)Oc3cc(OC)c(OC)c(OC)c32)cc1 (stereo not drawn),-2.8%,x,x,x,23.2%,-19.3%
CC(NC(=O)Nc1ccc(O)cc1)(C(F)(F)F)C(F)(F)F,-4.2%,1.1%,11.2µM*,u,3.6%,-15.9%
CCOC(=O)/C=C/C(=O)OCc1csc(CC(=O)Nc2ccccc2C)n1,15.5%,50.1µM*,28.9%,x,50.4%,0.3%
CCOc1cc(C2Nc3ccccc3C(=O)N2Cc2ccco2)ccc1O (stereo not drawn),x,x,x,x,26.2%[57 µM],-13.8%[57.1 µM]
Cn1c(=O)n(C)c2cc([N+](=O)[O-])c(N3CCN(S(=O)(=O)c4ccccc4)CC3)cc21,4.7%,u,u,-6.1%,-13.4%,u
CCN(CC)S(=O)(=O)c1ccc(-c2csc(=Nc3cccc(C(F)(F)F)c3)n2Cc2ccc3c(c2)OCO3)cc1,x,-34.3%,u,x,30.7%,u
Cc1ccc(NC(=S)N2CCN(Cc3ccccc3)CC2)cc1,22.8%,-28.0%,7.3%[59 µM],x,27.6%,-18.8%
N/C(=N\OC(=O)Cc1ccccc1[N+](=O)[O-])c1ccccn1,-29.6%,56.2µM*,u,-22.7%,12.2%,u
Cc1ccc(/C=C(/NC(=O)c2ccccc2)C(=O)NCCc2c[nH]c3ccccc23)o1,-7.7%,u,44.7µM*,-15.2%,-14.5%,-33.6%
Cc1ccc(NS(=O)(=O)N2CCOCC2)cc1,15.4%,-3.0%,27.0%,x,28.9%,-2.1%
